# Many of the other results were omitted from the sample, so hits are more common in it than they were.
# ST2 inh = IL1RL1 inhibition; Q01638; inhibition, % for hits at 17 µM; hit rate 2.3% among 78,000; AID 1259354; AlphaLISA ST2-Fc/biotin-IL-33 interaction, 1 h; in the data active = inhibition above about 30%
# Target sequence (Q01638 whole entry, looked up): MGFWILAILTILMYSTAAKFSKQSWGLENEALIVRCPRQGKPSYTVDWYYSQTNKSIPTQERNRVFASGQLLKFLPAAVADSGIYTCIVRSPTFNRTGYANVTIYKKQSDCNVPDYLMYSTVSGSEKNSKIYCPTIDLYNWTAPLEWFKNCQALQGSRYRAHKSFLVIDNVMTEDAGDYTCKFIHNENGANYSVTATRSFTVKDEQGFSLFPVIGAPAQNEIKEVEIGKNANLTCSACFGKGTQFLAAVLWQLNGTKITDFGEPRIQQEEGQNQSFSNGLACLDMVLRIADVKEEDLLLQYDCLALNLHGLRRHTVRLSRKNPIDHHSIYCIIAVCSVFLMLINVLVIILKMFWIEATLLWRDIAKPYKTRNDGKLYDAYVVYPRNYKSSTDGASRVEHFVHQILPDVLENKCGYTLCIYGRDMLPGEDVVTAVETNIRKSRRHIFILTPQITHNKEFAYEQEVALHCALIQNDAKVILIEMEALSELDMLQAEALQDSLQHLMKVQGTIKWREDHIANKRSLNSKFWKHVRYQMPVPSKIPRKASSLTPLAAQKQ
# Active calls of the source: *; i = inactive; ! = not confirmed by another sample.
SMILES,ST2 inh
COc1ccc(-c2nc3nc[nH]n3c2Nc2ccc(C(C)C)cc2)cc1,i
CCOc1ccc(-n2nc3ccc(NC(=O)c4cccnc4)cc3n2)cc1,i
CC1=NN(c2ccc(F)cc2)C(=O)/C1=C/c1ccc(N(C)C)c([N+](=O)[O-])c1,i
COc1ccc(-c2csc(/C(C#N)=C/c3cccs3)n2)cc1,50.0%*
Cc1ccccc1C1=N/C(=C\c2ccccc2)C(=O)O1,33.0%*
N#Cc1nc(-c2ccc(Cl)cc2)oc1NCc1ccco1,35.0%*!
CCC(NC(=O)CNC)c1nc(C)c(C)s1 (stereo not drawn),i
O=C1c2ccccc2-c2ncnc3c(S(=O)(=O)O)cc(O)c1c23,i
CCOc1ccc(N(C(C)C(=O)NCc2ccco2)S(C)(=O)=O)cc1 (stereo not drawn),i
Cc1ccc(-c2csc(/C(C#N)=C\c3ccc(C)o3)n2)cc1,51.0%*
CCN(CCn1cccn1)Cc1cc(F)ccc1O,i
CCNC(=O)Cc1ccc(-n2cnc(-c3cccs3)c2)cc1,i
Cc1ccc(-c2csc(=Nc3ccccc3)n2CCCN(C)C)cc1,42.0%*
CC(C)(C)NC(=O)C1CCCN1S(=O)(=O)c1cccc2nsnc12 (stereo not drawn),i
CCSC1=N/C(=C\c2ccc(C)s2)C(=O)S1,57.0%*
N#C/C(=C\c1ccc(O)cc1O)c1nc2ccccc2[nH]1,i
COc1cccc(NC(=O)CCCc2ccccc2)c1,i
Cc1ccc(-c2ccnc(-n3ncc(C(=O)NCC4(N5CCCCC5)CCCC4)c3C3CC3)n2)o1,i
COC1C=C(COC(=O)c2ccccc2)C(O)C(OC(=O)c2ccccc2)C1O (stereo not drawn),i
CCOc1ccccc1/C=C1\N=C(c2ccc(Cl)cc2)OC1=O,i
CC(=O)NC(=O)c1cc2cc(Br)ccc2oc1=Nc1ccc(C#N)cc1,32.0%*
Cc1sc(N=Cc2ccc(Br)cc2)c(C#N)c1C,55.0%*
CN1C[C@@H](NS(=O)(=O)c2ccccc2)C[C@H]1c1nc(-c2ccccc2)no1,i
COc1ccccc1CNc1ccc2c(c1)ncn2C(C)(C)C,i
O=C(Nc1cccc(Cl)c1)c1cccs1,i
SMILES,ST2 inh
O[C@@H]1C[C@@H](c2nc(-c3ccncc3)no2)N(Cc2ccc(-c3ccccn3)cc2)C1,33.0%*
N#C/C(=C\c1cc(Cl)ccc1O)c1nc2ccccc2[nH]1,35.0%*
CCCOc1ccc(/C=c2\sc3nc(=O)c(-c4ccccc4)nn3c2=O)cc1,i
O=C1NCCN(C(=O)CCc2nc3ccccc3[nH]2)C1CCO (stereo not drawn),i
CSc1nc2c(c(=O)[nH]1)C(c1cccs1)C1=C(CC(C)(C)CC1=O)N2 (stereo not drawn),i
Cc1ccc(-n2c(SCC(=O)Nc3cccc(Cl)c3)nc3c(c2=O)SCC3)cc1,31.0%*
COc1ccccc1NC(=O)N1C[C@@H]2C[C@H](C1)c1c(-c3cccc(C#N)c3)ccc(=O)n1C2,i
CCOc1ccc(-c2nnc3cccc(Cl)n23)cc1OC,41.0%*
O=C1CCc2cc(S(=O)(=O)N3CCc4ccccc4C3)ccc2N1,i
O=C(O)c1ccc(NCc2cccs2)cc1,i
Cc1ccc(-c2nc3cccnc3n2CCN2CCN(C(=O)NCc3cccc(F)c3)CC2)cc1,i
CCC(=O)Nc1nc2cc(NC(=O)C3CCN(S(=O)(=O)N(CC)CC)CC3)ccc2s1,i
O=[N+]([O-])c1cc(Cl)c2cccnc2c1O,i
Cc1sc2ncn(CC(=O)N3CCCC3)c(=O)c2c1S(=O)(=O)N1CC(C)CC(C)C1 (stereo not drawn),i
Cc1cc(C)cc(OCC(=O)N2N=C(c3ccc(Cl)cc3)CC2(O)C(F)(F)F)c1 (stereo not drawn),i
CC(=O)Nc1ccc2cccccc1-2,56.0%*
CN(C(=O)Cc1ccccc1)c1ccccc1,36.0%*
COc1ccccc1C1C(Oc2ccccc2C)C(=O)N1c1cccc([N+](=O)[O-])c1 (stereo not drawn),33.0%*
CCCCC(CC)CNC(=O)C1CCC(Cn2c(=O)[nH]c3ccsc3c2=O)CC1 (stereo not drawn),i
N#Cc1c(-n2ncnc2-c2cccs2)sc2c1CCCCC2,44.0%*
O=C1OC(c2cccc([N+](=O)[O-])c2)=N/C1=C\c1cccc(I)c1,i
N#CC1=C(N)Oc2cc(O)c(Cl)cc2C1c1ccc(F)cc1 (stereo not drawn),i
CC(=O)N(c1ccc2oc3c(c2c1)CCCC3)S(=O)(=O)c1cc([N+](=O)[O-])ccc1C,i
COc1cc(-c2ncnn2-c2ccc(F)c([N+](=O)[O-])c2)ccc1OCc1ccccc1,i
CC1=C(C(N)=O)C(c2ccc(O)cc2)n2nc(SCc3ccccc3)nc2N1 (stereo not drawn),i
SMILES,ST2 inh
COc1cccc(C2C(N3C(=O)c4ccccc4C3=O)C(=O)N2c2ccc(C)c(C)c2)c1 (stereo not drawn),i
CN(CC(=O)Nc1ccc(C(=O)O)cc1)S(=O)(=O)c1ccccc1,i
CN1C[C@@H](NC(=O)NCc2ccccc2)C[C@H]1c1nc(-c2ccccc2)no1,i
COc1ccc(-c2csc(/C(C#N)=C\Nc3cccc(C(F)(F)F)c3)n2)cc1OC,i
CN(C)c1cc[n+](CC(=O)c2ccc(Cl)cc2)cc1,i
CCOc1ccc2c(=O)c(-c3ccccc3OC)coc2c1,i
C=CCc1ccc(OCCOc2ccc(C=O)cc2OC)c(OC)c1,i
Oc1ccccc1/C=C/c1nc(-c2ccccc2O)n(-c2ccccc2)n1,36.0%*
Cc1ccc(Nc2cc(C)nc(Nc3ccc(NC(=O)c4ccc(Br)o4)cc3)n2)cc1,i
Cc1cc(I)ccc1N=Cc1nc(-c2ccccc2)oc1O,i
COc1ccc(OC)c(/C=C2\C(=O)N(c3ccc(Cl)c(C(=O)O)c3)N=C2C)c1,i
CC(=O)c1ccc(NC(=O)CCCn2nc([N+](=O)[O-])c(Br)c2C)cc1,i
CC(C)c1ccc(NC(=O)O[C@@H]2CO[C@H]3[C@@H]2OC[C@@H]3NC(=O)Nc2cccc(C#N)c2)cc1,i
COc1ccc(-c2sc(C)nc2C)c(OC)c1OC,i
CSc1nc2c(c(-c3ccc(C)o3)c1C#N)CCCC2,i
N#CCc1nc(-c2ccc(-c3ccccc3)cc2)cs1,i
N#CC1=C(N)OC2=C(C(=O)CCC2)C1c1cccnc1 (stereo not drawn),i
NCCc1cccc(-c2cc(NCc3ccccn3)nc3[nH]ccc23)c1,35.0%*
Cc1nc2c(C(=O)NCc3cccs3)cnn2c(C)c1Cc1c(F)cccc1Cl,i
CC1=NN(c2ccc(F)cc2)C(=O)/C1=C/c1ccc(N(C)C)cc1,i
O=C(NCc1ccccn1)c1ccc(CS(=O)(=O)c2c(Cl)cccc2Cl)o1,i
CCn1ncc(CN(C)C(=O)c2cc(Cn3cnc4ccccc43)[nH]n2)c1C,i
CCc1ccc(CN(C)Cc2cnc(S(=O)(=O)CC)n2Cc2ccccc2)nc1,i
O=C(NCc1ccc(F)cc1)c1cc(-c2ccc(Cl)c(Cl)c2)on1,i
Cc1nc2ccc(Cl)cn2c1C(=O)N1CC2(CCNCC2)CC1C(=O)O (stereo not drawn),i
NNC(=O)C(=O)Nc1nc(-c2ccc(Br)cc2)cs1,i
CC(=O)OC1c2cc(C)ccc2NC(c2cccc(Br)c2)C1(C)C (stereo not drawn),i
COc1cccc(CC2CN(C(=O)CCCc3cccs3)CCO2)c1 (stereo not drawn),i
O=[N+]([O-])c1cc(C=Nc2cccc(I)n2)ccc1Br,i
